Among all 52,000 compounds or so, about 4,300 (8.3%) were called active. The sample as a whole holds a higher share of actives than the screen did. Unmarked numbers belong to inactive results. Rule as the data show it: active = survival mostly below about 52% (no sharp cut-off); inactive = mostly above about 56%.
System: DeltatarO mutant
Assay: growth inhibition of S. aureus wild type versus tarO mutant, primary screen, teichoic acid synthesis inhibitors, RN4220, OD600 (AID 463173)
Details: OD600, 18 h, stronger effect = lower value, screened at 18.75 µg/mL (by protocol)

| SMILES | survival |
| --- | --- |
| Fc1ccc(Nc2nc(SCc3ccc(Cl)cc3)nc3ccccc23)cc1 | 92% |
| Cc1nnc(SCc2ccc(Cl)cc2)c2cc3occc3n12 | 28% (active) |
| CCCCN(CC)CCCNC(=O)c1cc2c(-c3ccc(OC)c(OC)c3)nn(C)c2s1 | 140% |
| Cc1cn2c(=O)cc(COC(=O)COc3ccc(F)cc3)nc2s1 | 70% |
| CC(C)OC(=O)c1cc2c(ccn2C)n1CCC#N | 96% |
| CCOC(=O)c1cc2oc(C)cc2n1CC(=O)NC1CC1 | 86% |
| CC1CCCCN1C(=O)Cn1ncc2c3ccccc3n(Cc3ccccc3F)c2c1=O (centres undefined) | 32% (active) |
| CCn1c(SCC(=O)Nc2cc(Cl)ccc2OC)nc2c([nH]c3ccccc32)c1=O | 101% |
| CCOc1ccccc1C(=O)Nc1ccc(S(=O)(=O)Nc2onc(C)c2C)cc1 | 77% |
| CCOC(=O)CN1C(C(=O)c2ccccc2)=C(OC(=O)C(C)(C)C)c2ccccc2S1(=O)=O | 58% |
| CC1CCN(C(=O)c2cc(-c3ccc(Br)cc3)on2)CC1 | 51% |
| C=Cc1ccc(Cn2c(C(=O)O)c(CNCCc3ccccc3)c3ccc(C)cc32)cc1 | 92% |
| Cc1cccc2sc(N(CCN(C)C)C(=O)c3ccc4c(c3)OCCO4)nc12 | 119% |
| Clc1ccc(-c2noc(-c3cccnc3NCc3ccco3)n2)cc1 | 61% |
| COc1ccc(CCNC(=O)c2ccc(Cn3c(=O)c4ccccc4n(CC(=O)C(C)(C)C)c3=O)cc2)cc1OC | 86% |
| COc1ccc(OC)c(CCNC(=O)c2sc3nc4n(c(=O)c3c2C)CCCC4)c1 | 80% |
| O=C(Nc1cccc(Cl)c1)c1c(NC(=O)C(F)(F)F)sc2c1CCCC2 | -2% (active) |

| SMILES | survival |
| --- | --- |
| CCOc1ccc(C(=O)Nc2cccc(-c3nc4cccnc4s3)c2C)cc1OCC | 90% |
| COc1ccc(CNC(=O)C2CCN(c3nnc(-n4c(C)ccc4C)s3)CC2)c(OC)c1 | 87% |
| COc1ccc(C2CC(=O)N(Cc3cccc(F)c3)c3ccccc3S2)cc1 (centres undefined) | 47% (active) |
| CCOC(=O)c1ccc(NC(=O)CC2C(=O)N(c3ccc(F)cc3)C(=O)N2Cc2ccc3c(c2)OCO3)cc1 (centres undefined) | 116% |
| COc1ccc(NC(=O)c2cc3c(s2)-c2c(C)cccc2OC3)c(OC)c1 | 51% (active) |
| COc1ccc(CCNC(=O)Cn2c(=O)c3cccn3c3ccc(F)cc32)cc1OC | 72% |
| CCc1ccc(NC(=O)CSc2nc(C)cc(COC)c2C#N)cc1 | 84% |
| CC(=O)N1CCN(C(=O)C(=O)Nc2c3c(nn2-c2ccc(Cl)cc2)CSC3)CC1 | -1% (active) |
| O=S1(=O)c2cccc3cccc(c23)N1Cc1ccccc1F | 81% |
| COc1ccc(N2CCN(c3csc4ccccc4c3=O)CC2)cc1 | 81% |
| COC(=O)CSc1ncc2c(n1)-c1ccccc1N(Cc1ccc(Cl)cc1)S2(=O)=O | 69% |
| N#CC1(Nc2ccccc2Cl)C(=O)Nc2ccccc21 (centres undefined) | 69% |
| Cc1ccc(C)c(CN2CCCN(Cc3ccc(F)cc3)S2(=O)=O)c1 | -5% (active) |
| Cc1cccc(OCC(=O)Nc2ccc(NC(=O)c3ccco3)cc2)c1 | 83% |
| CCN(CCCNC(=O)c1cc2cc3cc(OC)ccc3nc2s1)c1cccc(C)c1 | 46% (active) |
| COc1cccc(CNC(=O)C(=O)NCC(c2ccco2)S(=O)(=O)c2cccs2)c1 (centres undefined) | 94% |
| COc1ccc(C2=Nn3c(nc4sc(C(=O)Nc5cccc(C)c5)c(C)c4c3=O)SC2)cc1 | 105% |

From PubChem BioAssay AID463173 (ICCB-Longwood Screening Facility, Harvard Medical School, 2010)
